PMC5540273 (PLoS ONE, 2017)

Columns and labels:
Conditions in all cases: concentration: 1 μM, replicates: in singlicate; n = 1
TAOK1 = system: TAOK1
TAOK2 = system: TAOK2
TAOK3 = system: TAOK3
TBK1 = system: TBK1
TEC = system: TEC
TESK1 = system: TESK1
TGFBR1 = system: TGFBR1
TGFBR2 = system: TGFBR2
TIE1 = system: TIE1
TIE2 = system: T1, TIE2
T1 construct: gene TEK

TLK1 = system: TLK1
TLK2 = system: TLK2
TNIK = system: TNIK
TNK1 = system: TNK1
TNK2 = system: TNK2
TNNI3K = system: TNNI3K
TRKA = system: T2, TRKA
T2 construct: gene NTRK1

TRKB = system: TRKB
TRKC = system: T3, TRKC
T3 construct: gene NTRK3

TRPM6 = system: TRPM6
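Further: KINOMEscan kinase panel screen.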

| SMILES | %Inh (TAOK1) | %Inh (TAOK2) | %Inh (TAOK3) | %Inh (TBK1) | %Inh (TEC) | %Inh (TESK1) | %Inh (TGFBR1) | %Inh (TGFBR2) | %Inh (TIE1) | %Inh (TIE2) | %Inh (TLK1) | %Inh (TLK2) | %Inh (TNIK) | %Inh (TNK1) | %Inh (TNK2) | %Inh (TNNI3K) | %Inh (TRKA) | %Inh (TRKB) | %Inh (TRKC) | %Inh (TRPM6) |
| --- | --- | --- | --- | --- | --- | --- | --- | --- | --- | --- | --- | --- | --- | --- | --- | --- | --- | --- | --- | --- |
| Cc1ccccc1Cn1ccn2c(=O)cc(N3CCOCC3)nc12 [GSK2269905] | 0% | 0% | 0% | 0% | 16% | 15% | 0% | 0% | 0% | 0% | 0% | 0% | 0% | 6% | 32% | 4% | 0% | 0% | 0% | 2% |
| CC(=O)c1cccc(NC(=O)NC2CCN(c3ccnc(Nc4ccc(F)cc4)n3)C2)c1 (stereo not shown) [GSK1379710] | 2% | 0% | 11% | 18% | 4% | 20% | 38% | 0% | 0% | 0% | 12% | 25% | 3% | 0% | 7% | 5% | 56% | 69% | 81% | 32% |
| CCCCc1nn2ncccc2c1-c1ccnc(NC2CC2)n1 [GW684374] | 0% | 0% | 0% | 7% | 3% | 13% | 29% | 7% | 0% | 0% | 15% | 7% | 0% | 0% | 0% | 0% | 0% | 6% | 0% | 25% |
| Cc1ccc(NC(=O)Nc2ccc(Cl)c(C(F)(F)F)c2)cc1-c1ccc(C(=O)Nc2ccncc2)cc1 [GSK1398470] | 0% | 0% | 0% | 17% | 8% | 23% | 0% | 7% | 6% | 0% | 20% | 8% | 9% | 20% | 10% | 64% | 11% | 0% | 0% | 6% |
| CCn1c(-c2ccccc2)nc2cnccc21 [SB-733416] | 0% | 0% | 1% | 0% | 0% | 9% | 0% | 8% | 0% | 0% | 0% | 0% | 0% | 31% | 17% | 16% | 0% | 0% | 25% | 0% |
| Cn1cncc1-c1cc2c(Nc3ccc(OCc4ccccc4)cc3)ncnc2cn1 [GW281179] | 0% | 0% | 0% | 0% | 0% | 35% | 0% | 0% | 0% | 0% | 18% | 0% | 0% | 1% | 20% | 11% | 0% | 37% | 0% | 12% |
| O=c1cc(N2CCOCC2)nc2n(Cc3ccccc3F)ccn12 [GSK2297428] | 0% | 0% | 0% | 15% | 0% | 3% | 0% | 0% | 0% | 0% | 0% | 0% | 0% | 0% | 4% | 0% | 0% | 0% | 0% | 0% |
| Fc1ccc(-c2nc3n(c2-c2ccncc2)CCS3)cc1 [GI98581] | 0% | 0% | 0% | 5% | 1% | 23% | 26% | 8% | 19% | 0% | 0% | 0% | 18% | 0% | 11% | 2% | 11% | 0% | 17% | 23% |
| COc1cccc(C2=C(Nc3cc(Cl)c(O)c(Cl)c3)C(=O)NC2=O)c1 [SB-390767] | 69% | 0% | 29% | 0% | 1% | 0% | 0% | 30% | 0% | 0% | 0% | 0% | 0% | 23% | 26% | 13% | 0% | 0% | 0% | 15% |
| O=C1NC(=O)C(c2ccc(Cl)cc2)=C1Nc1cccc(Cl)c1 [SB-317651] | 15% | 2% | 15% | 15% | 0% | 22% | 0% | 8% | 0% | 6% | 12% | 0% | 0% | 0% | 0% | 0% | 23% | 21% | 0% | 0% |
| COc1ccc(CSc2nnc(-c3ccc4c(c3)CCO4)o2)cc1 | 0% | 0% | 0% | 11% | 0% | 0% | 0% | 0% | 0% | 0% | 0% | 0% | 0% | 0% | 0% | 0% | 0% | 0% | 0% | 0% |
